# ATG4B inh – inhibitors of human ATG4B cysteine protease; 340,000 compounds, 0.51% hits; inhibition, % at 8.33 µM; Q9Y4P1; ATG4B cleavage of LC3-PLA2, NBD-HPC fluorescence, 1 h; in the data active = inhibition above about 40%
# Target sequence (Q9Y4P1 whole entry, looked up): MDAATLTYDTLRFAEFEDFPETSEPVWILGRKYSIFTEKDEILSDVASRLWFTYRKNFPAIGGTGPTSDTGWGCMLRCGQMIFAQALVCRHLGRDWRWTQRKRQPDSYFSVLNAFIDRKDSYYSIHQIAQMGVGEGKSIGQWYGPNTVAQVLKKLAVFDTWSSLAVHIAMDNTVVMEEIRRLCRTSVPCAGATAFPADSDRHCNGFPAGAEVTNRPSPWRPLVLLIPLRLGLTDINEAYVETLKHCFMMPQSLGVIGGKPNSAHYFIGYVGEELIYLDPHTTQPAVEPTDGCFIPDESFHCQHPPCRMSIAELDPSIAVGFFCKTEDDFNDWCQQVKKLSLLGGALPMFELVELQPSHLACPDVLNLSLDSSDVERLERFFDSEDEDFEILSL
# PP5 primary – blocks human protein phosphatase 5 activity; 320,000 compounds, 0.18% hits; inhibition, % at 6.7 µM; purified PP5c, OMFP substrate fluorescence; P53041;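 active = inhibition above the campaign's mean inhibition across all tested compounds plus 3 SD, cut at about 9.5% in these data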
# PP1 inh – counter-screen for PP5 inhibitors: inhibitors of human PP1-alpha. purified PP1alpha, OMFP fluorescence. P62136. inhibition, % at 6.7 µM. 320,000 compounds, 0.9% hits;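 active = inhibition above the mean inhibition of all tested compounds plus 3 SD, computed separately for each screening campaign, cut at about 15% in these data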
# H9c2 protect – myocardial damage modulation in H9c2 cells; AID 588492; H9c2 cardiomyocytes, H2O2 injury protection, ATPLite, 2 h; 360,000 compounds, 0.63% hits; protection from H2O2 cell death, % at 20 µM;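 active = compounds giving at least 50% protection of heart cells from peroxide-induced death in the single-dose screen, raw or plate-pattern-corrected value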
# PP5 conf – confirmation of human PP5 phosphatase inhibitors | shares compounds with PP5 primary | Purified PP5, fluorogenic phosphatase substrate, fluorescence | inhibition, % at 6.7 µM | 460 compounds, 22% hits; in the data active = inhibition above about 9.5%
# PP1 counter 3x – inhibits human PP1 phosphatase in PP5 counter-screen. PP1 enzyme, fluorescent phosphatase substrate. inhibition, % at 6.7 µM. 460 compounds, 4% hits. shares compounds with PP5 primary; in the data active = inhibition above about 16%
# ATG4B confirm – ATG4B (human) inhibition, single-dose confirmed. shares compounds with ATG4B inh. ATG4B protease fluorescent substrate cleavage assay. inhibition, % at 8.33 µM. 320 compounds, 92% hits. AID 504757; in the data active = inhibition above about 39%
# PLA2 ctr – PLA2 (human) inhibition in ATG4B counter-screen; 1,600 compounds, 66% hits; shares compounds with ATG4B inh; inhibition, % at 8.33 µM; purified PLA2, NBD-C6-HPC fluorescence, 45 min; in the data active = inhibition above about 50%
# Target sequence (P04054 whole entry, looked up): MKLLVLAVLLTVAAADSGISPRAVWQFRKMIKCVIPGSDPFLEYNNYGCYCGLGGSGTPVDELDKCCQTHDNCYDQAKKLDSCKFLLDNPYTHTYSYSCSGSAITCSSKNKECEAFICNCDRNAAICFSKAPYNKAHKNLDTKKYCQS
# A number is an active result; n = inactive; x = no result shown. Rows were chosen to be rich in hits. Some 1.9% of all compounds tested hit in one or more screens of this group.
SMILES,ATG4B inh,PP5 primary,PP1 inh,H9c2 protect,PP5 conf,PP1 counter 3x,others
Cc1ccc(C)c(NC(=O)CN(C)C(=O)CN2C(=O)C3CCCCC3C2=O)c1 (centres undefined),n,n,n,n,x,x,
Cc1onc(-c2ccccc2)c1C(=O)OCC(=O)Nc1ccc(OC(F)(F)F)cc1,n,9.7,n,n,n,n,
CCCCN(CC)c1nc(N)c2c(N)nc(OCC)cc2c1C#N,n,12,n,n,25,n,
CCCN(CCC)C(=O)CC(c1ccccc1)c1cc(Br)ccc1O (centres undefined),n,12,n,n,n,n,
CCCOc1cc2c(C#N)c(N3CCCC3)nc(N)c2c(N)n1,n,11,n,n,38,n,
Cc1c(NC(=S)N/N=C/c2cc([N+](=O)[O-])ccc2O)c(=O)n(-c2ccccc2)n1C,n,12,n,n,n,n,
CCOc1ccccc1NC(=O)C1C2C=CC(O2)C1C(=O)O (centres undefined),n,30,n,n,n,n,
Cc1ccc(S(=O)(=O)N(C)/N=C/c2ccc(N(C)C)cc2)cc1,n,n,n,n,x,x,
CCCc1[nH]c2ccc(C#N)cc2c1CCC,n,13,n,n,n,n,
O=C(N/N=C/c1ccccc1OC(F)F)NC1CCCCC1,n,11,n,n,n,n,
CCOc1cc2c3c(c1)C1(OCCO1)C(=O)N3C(C)(C)CC2C (centres undefined),n,n,n,n,x,x,
CCOC(=O)NC(NC(=S)Nc1ccccc1[N+](=O)[O-])C(Cl)(Cl)Cl (centres undefined),n,11,n,n,n,n,
O=[N+]([O-])c1ccc(C[n+]2cccc3c4ccccc4ccc32)cc1,n,n,n,n,x,x,
C=CCOc1ccccc1CN(CCc1ccccc1)C(=O)c1cccc(S(C)(=O)=O)c1,n,n,n,n,x,x,
Cc1nn(CC(=O)OCC(=O)Nc2cccc(S(N)(=O)=O)c2)c(C)c1[N+](=O)[O-],n,x,x,n,x,x,
Cc1ccc(NC2=C(N3CCOCC3)C(=O)c3ccccc3C2=O)cc1,n,10,n,n,30,n,
O=S(=O)(Nc1cccc(-c2ccc(N3CCCCCC3)nn2)c1)c1ccc(F)cc1,n,n,n,n,x,x,
CCOC(=O)c1cccc(NC(=O)CSc2nnc(COc3ccccc3)n2CC)c1,n,12,n,n,n,n,
O=C(O)c1nnn(-c2cc(C(F)(F)F)cc(C(F)(F)F)c2)c1-c1ccccc1,n,20,n,n,n,n,
CN(C)c1ccc(CCc2ccc(N)cc2)cc1,n,n,n,n,x,x,
CCOC(=O)CSc1nc2sc3c(c2c(=O)[nH]1)CC(C)(CC)OC3 (centres undefined),n,n,n,n,x,x,
CCN(CC)C(=O)c1cccc(-c2csc(C(O)c3ccc(F)cc3)n2)c1 (centres undefined),x,x,x,n,x,x,
O=C1C(O)=C(O)C(=O)c2ccccc21,n,13,n,n,14,28,
Cc1ccc(S(=O)(=O)CCC(=O)OCc2nnc(-c3ccc([N+](=O)[O-])cc3)o2)cc1,n,x,x,n,x,x,
Cc1cc(C)n(CCCNC(=O)c2ccc(C)o2)n1,n,n,n,n,x,x,
SMILES,ATG4B inh,PP5 primary,PP1 inh,H9c2 protect,PP5 conf,PP1 counter 3x,others
O=c1cc(C(F)(F)F)[nH]c2c(OC(F)(F)F)cccc12,n,n,n,n,x,x,
O=C(Nc1ccc2c(c1)C(=O)OC2)c1ccc(F)cc1F,n,n,n,n,x,x,
CC(=O)c1ccc(NC2=C(N3CCOCC3)C(=O)c3ccccc3C2=O)cc1,n,10,n,n,16,n,
N#CC1=C(N)NC(SCc2ccccc2)=C(C#N)C12CCCCC2,n,12,n,n,n,n,
Cc1ccc(C2=NS(=O)(=O)N(C)C(C(=O)NC3CCCC3)=C2)cc1,n,n,n,n,x,x,
CC(C)C(=O)Nc1cccc(C(=O)Nc2ccccc2C(=O)O)c1,n,10,n,n,n,n,
COc1ccc(C(=O)Nc2ccc(OCC(F)(F)C(F)F)c(C(F)(F)F)c2)cc1OC,n,12,n,n,11,n,
O=C(NCC(=O)N1CC=C(c2ccccc2)CC1)c1ccco1,n,n,n,n,x,x,
COc1cccc(NC(=O)Cc2nnc(SCC(=O)NC3CCCCC3)n2C)c1,n,n,n,n,x,x,
COc1ccccc1N1CCN(C(=O)c2ccc3noc(-c4ccccc4)c3c2)CC1,x,x,x,n,x,x,
CCOc1ccc(CCNC(=O)c2cc(C)nn2-c2ccccc2)cc1,n,n,n,n,x,x,
O=C(CN1C(=O)C2CCCCC2C1=O)Nc1nc(-c2ccccn2)cs1 (centres undefined),n,n,n,n,x,x,
O=C(NCC1CCCO1)c1cc2c([nH]c3ccccc32)c(-c2cccc(Cl)c2)n1 (centres undefined),n,11,n,n,n,n,
N#Cc1c(N2CCCC2)nc(N)c2c(N)nc(N3CCCC3)cc12,74,16,n,n,25,18,ATG4B confirm=n;PLA2 ctr=n
CCOC(=O)c1sc(-c2ccc(F)cc2)cc1NC(=O)Nc1ccccc1OC,n,n,n,n,x,x,
CCOc1ccc(OCC(=O)Nc2ccc(N3CCCCC3)cc2)cc1,n,n,n,n,x,x,
CCOc1cc(-c2cc(-c3ccc(C)cc3)nc(N)c2C#N)ccc1O,n,9.7,n,n,n,n,
O=C(NCCc1ccccc1)C(c1ccc(F)cc1)N(C(=O)c1csnn1)C1CC1 (centres undefined),n,n,n,n,x,x,
ONC(=Nc1ccccc1Cl)c1ccccc1Cl,n,13,n,n,n,n,
O=C(c1ccco1)N1CCN(C(=S)Nc2ccccc2C(F)(F)F)CC1,n,n,n,n,x,x,
O=c1c2c(nc3cc(-c4ccccc4)[nH]n13)CCS2,n,n,n,n,x,x,
O=C(CNC(=O)c1nc[nH]c1C(=O)N1CCN(c2ccccc2)CC1)OCc1ccccc1,n,n,n,n,x,x,
CCOC(=O)Cc1csc(NC(=O)c2ccc(Cl)nc2)n1,n,13,n,n,n,n,
O=c1[nH]c(Nc2ccccc2)cc2ccccc12,n,11,n,n,34,n,ATG4B confirm=75;PLA2 ctr=n
Cc1cccc(OCC(=O)N/N=C/c2sc(=O)n(Cc3cccc(C(=O)O)c3)c2Cl)c1,n,13,n,n,n,n,
SMILES,ATG4B inh,PP5 primary,PP1 inh,H9c2 protect,PP5 conf,PP1 counter 3x,others
CCc1ccccc1NC(=O)C1C2C=CC(O2)C1C(=O)O (centres undefined),n,21,n,n,n,n,
C=CCc1c(C)nc(SC)nc1Nc1ccc(C(=O)O)cc1,n,11,n,n,n,n,
Cc1ccc(C)n1-c1cccc(S(=O)(=O)N2CCOCC2)c1,n,n,n,n,x,x,
O=[N+]([O-])c1cc([N+](=O)[O-])c2c(=Nc3ccccc3)n(-c3ccccc3)n(O)c2c1,n,n,n,n,x,x,
O=C(Nc1ccc(OC(F)(F)F)cc1)N1CCN(c2ccnc3cc(Cl)ccc23)CC1,n,10,n,n,n,n,
O=C(O)c1cc(S(=O)(=O)N2CCOCC2)c[nH]1,n,n,n,n,x,x,

# Screening data (PubChem BioAssay)
